The values below come from the supplement of paper PMC9262897, “Low-cost anti-mycobacterial drug discovery using engineered E. coli” (Nature Communications, 2022).

Holding throughout (test): growth (OD600 after 10 h); higher = more growth (less inhibition)
Experiment [1] deals with E. coli TESEC Alr+ wild-type control. Conditions: compound 0.1 mM; raw OD600 reference: median of DMSO wells 0.241, cell-free background 0.041. Here is the method:
(§1)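 TESEC Mtb Alr E. coli, or the Alr+ wild-type control, in 384-well plates with Prestwick library compounds at 0.1 mM and 1% DMSO, across arabinose induction levels of 1E3 to 1E7 nM. Growth is read as OD600 after 10 h at 37 °C in triplicate biological replicates.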

Experiment [2] concerns E. coli TESEC Mtb Alr. The settings on record: compound 0.1 mM. The protocol:
as §1

Another experiment has as its system E. coli TESEC Mtb Asd. Conditions: compound 0.1 mM. The protocol:
(§2)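 TESEC E. coli strains in which the native enzyme is deleted and replaced by arabinose-inducible Mtb Asd, DapB, CysH or TrpD, each grown in its selective medium. Strains were screened against the Prestwick library at 0.1 mM and 1% DMSO in 384-well format at low and high arabinose induction. Growth is read as OD600 after 10 h in triplicate.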

The next experiment relates to E. coli TESEC Mtb DapB. Conditions: compound 0.1 mM. The protocol:
as §2

The subject of experiment [3] is E. coli TESEC Mtb Alr. The settings on record: compound 0.1 mM. Here is the method: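 TESEC Mtb Alr E. coli (ΔaraC ΔtolC ΔentC Δalr ΔdadX, arabinose-inducible Mtb Alr) or the Alr+ wild-type control strain, grown in defined M9-fructose medium without D-alanine in 96-well plates with Prestwick library compounds at 0.1 mM and 1% DMSO. Low Alr induction is 0.1 µM arabinose and high induction is 10 mM arabinose.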
This is another data set of the same source.

Where [4] appears, read: arabinose 1000 nM, raw OD600 reference: median of DMSO wells 0.294, cell-free background 0.041.
Where [5] appears, read: arabinose 10000 nM, raw OD600 reference: median of DMSO wells 0.264, cell-free background 0.041.
[6] abbreviates: arabinose 100000 nM, raw OD600 reference: median of DMSO wells 0.201, cell-free background 0.041.
Where [7] appears, read: arabinose 1000000 nM, raw OD600 reference: median of DMSO wells 0.193, cell-free background 0.041.
Setting [8] is: arabinose 10000000 nM, raw OD600 reference: median of DMSO wells 0.146, cell-free background 0.041.
The mark [9] stands for this setting: arabinose induction (level): High, raw OD600 reference: median of DMSO wells 0.331, cell-free background 0.041.
Setting [10] is: arabinose induction (level): Low, raw OD600 reference: median of DMSO wells 0.417, cell-free background 0.041.
The mark [11] stands for this setting: arabinose induction (level): High, raw OD600 reference: median of DMSO wells […], cell-free background 0.041.
Where [12] appears, read: arabinose induction (level): Low, raw OD600 reference: median of DMSO wells 0.227, cell-free background 0.041.
The mark [13] stands for this setting: arabinose 100 nM, raw OD600 reference: median of DMSO wells 0.413, cell-free background 0.052.
The mark [14] stands for this setting: arabinose 10000000 nM, raw OD600 reference: median of DMSO wells […], cell-free background 0.052.

Counter-ions that a name gives are not always drawn. ± gives the standard deviation of the averaged measurements.

As to `CCC(NC(C)C)C(O)c1ccc(O)c(O)c1` (centres undefined) [Isoetharine mesylate salt], the growth in experiment [1] was found to be 0.196 ± 0.0071; in the experiment on E. coli TESEC Mtb Alr [2] (setting [4]) it was 0.303 ± 0.012; in the experiment with E. coli TESEC Mtb Alr [2] (setting [5]) it was 0.277 ± 0.005; with E. coli TESEC Mtb Alr [2] (setting [6]), 0.188 ± 0.018; in the experiment on E. coli TESEC Mtb Alr [2] (setting [7]), 0.18 ± 0.0035; in the experiment with E. coli TESEC Mtb Alr [2] (setting [8]) it was 0.155 ± 0.0024. The growth in the experiment with E. coli TESEC Mtb Asd (setting [9]) was found to be 0.309 ± 0.11; in the experiment with E. coli TESEC Mtb Asd (setting [10]), 0.37 ± 0.062; in the experiment with E. coli TESEC Mtb DapB (setting [11]), 0.187 ± 0.0097; with E. coli TESEC Mtb DapB (setting [12]) it was 0.226 ± 0.031; in the experiment on E. coli TESEC Mtb Alr [3] (setting [13]) it was 0.401 ± 0.032; with E. coli TESEC Mtb Alr [3] (setting [14]), 0.344 ± 0.019.

For `CC(C)[C@H]1CC[C@H](C(=O)N[C@H](Cc2ccccc2)C(=O)O)CC1` [Nateglinide], the growth in experiment [1] amounted to 0.181 ± 0.0028; in the experiment with E. coli TESEC Mtb Alr [2] (setting [4]), 0.277 ± 0.0054; in the experiment with E. coli TESEC Mtb Alr [2] (setting [5]) it was 0.246 ± 0.019; with E. coli TESEC Mtb Alr [2] (setting [6]) it was 0.169 ± 0.0079; in the experiment with E. coli TESEC Mtb Alr [2] (setting [7]), 0.114 ± 0.0027; in the experiment with E. coli TESEC Mtb Alr [2] (setting [8]), 0.147 ± 0.0056. Moreover, the growth was 0.229 ± 0.039 in the experiment on E. coli TESEC Mtb Asd (setting [9]); 0.23 ± 0.021 with E. coli TESEC Mtb Asd (setting [10]); 0.1583 ± 0.001 in the experiment with E. coli TESEC Mtb DapB (setting [11]); 0.217 ± 0.06 in the experiment with E. coli TESEC Mtb DapB (setting [12]); 0.22 ± 0.16 in the experiment on E. coli TESEC Mtb Alr [3] (setting [13]); 0.284 ± 0.009 in the experiment with E. coli TESEC Mtb Alr [3] (setting [14]).

Take `CN(C)[C@@H]1C(=O)C(C(=O)NCNCCCC[C@H](N)C(=O)O)=C(O)[C@@]2(O)C(=O)C3=C(O)c4c(O)cccc4[C@@](C)(O)[C@H]3C[C@@H]12` [Lymecycline]: the growth in experiment [1] came out at 0.178 ± 0.0022; in the experiment on E. coli TESEC Mtb Alr [2] (setting [4]) it was 0.221 ± 0.0059; in the experiment on E. coli TESEC Mtb Alr [2] (setting [5]), 0.18 ± 0.011; in the experiment on E. coli TESEC Mtb Alr [2] (setting [6]), 0.204 ± 0.016; in the experiment on E. coli TESEC Mtb Alr [2] (setting [7]), 0.0804 ± 0.0073; in the experiment on E. coli TESEC Mtb Alr [2] (setting [8]), 0.101 ± 0.0033. Moreover, the growth in the experiment with E. coli TESEC Mtb Asd (setting [9]) is 0.12 ± 0.0094; in the experiment with E. coli TESEC Mtb Asd (setting [10]) it was 0.159 ± 0.0077; in the experiment with E. coli TESEC Mtb DapB (setting [11]), 0.0866 ± 0.01; with E. coli TESEC Mtb DapB (setting [12]), 0.152 ± 0.0064; in the experiment on E. coli TESEC Mtb Alr [3] (setting [13]), 0.312 ± 0.031; in the experiment with E. coli TESEC Mtb Alr [3] (setting [14]), 0.0693 ± 0.0019.

Take `COc1cccc2c1C(=O)c1c(O)c3c(c(O)c1C2=O)C[C@@](O)(C(=O)CO)C[C@@H]3O[C@H]1C[C@H](N)[C@H](O)[C@H](C)O1` [Doxorubicin hydrochloride]: the growth in experiment [1] is 0.0471 ± 0.00081; in the experiment with E. coli TESEC Mtb Alr [2] (setting [4]), 0.0479 ± 0.0023; in the experiment on E. coli TESEC Mtb Alr [2] (setting [5]), 0.047 ± 0.002; in the experiment with E. coli TESEC Mtb Alr [2] (setting [6]), 0.0467 ± 0.00066; with E. coli TESEC Mtb Alr [2] (setting [7]), 0.04497 ± 0.00012; with E. coli TESEC Mtb Alr [2] (setting [8]), 0.0474 ± 0.0025. For the same compound, the growth in the experiment with E. coli TESEC Mtb Asd (setting [9]) amounted to 0.0664 ± 0.0059; in the experiment with E. coli TESEC Mtb Asd (setting [10]) it was 0.0616 ± 0.0028; with E. coli TESEC Mtb DapB (setting [11]), 0.0535 ± 0.00072; in the experiment on E. coli TESEC Mtb DapB (setting [12]), 0.0539 ± 0.001; with E. coli TESEC Mtb Alr [3] (setting [13]), 0.0599 ± 0.0035; with E. coli TESEC Mtb Alr [3] (setting [14]), 0.0585 ± 0.00087.

Regarding `Cc1cccc(CN2CCN(C(c3ccccc3)c3ccc(Cl)cc3)CC2)c1` (centres undefined) [Meclozine dihydrochloride], the growth in experiment [1] was found to be 0.278 ± 0.0073; with E. coli TESEC Mtb Alr [2] (setting [4]), 0.279 ± 0.011; with E. coli TESEC Mtb Alr [2] (setting [5]), 0.302 ± 0.006; in the experiment on E. coli TESEC Mtb Alr [2] (setting [6]) it was 0.174 ± 0.023; in the experiment on E. coli TESEC Mtb Alr [2] (setting [7]), 0.129 ± 0.0042; with E. coli TESEC Mtb Alr [2] (setting [8]), 0.185 ± 0.0054. The growth was 0.207 ± 0.024 with E. coli TESEC Mtb Asd (setting [9]); 0.242 ± 0.0061 in the experiment on E. coli TESEC Mtb Asd (setting [10]); 0.209 ± 0.0042 with E. coli TESEC Mtb DapB (setting [11]); 0.247 ± 0.021 in the experiment with E. coli TESEC Mtb DapB (setting [12]); 0.428 ± 0.031 in the experiment on E. coli TESEC Mtb Alr [3] (setting [13]); 0.143 ± 0.0093 with E. coli TESEC Mtb Alr [3] (setting [14]).

Regarding `NS(=O)(=O)Cc1noc2ccccc12` [Zonisamide], the growth in experiment [1] stood at 0.252 ± 0.013; in the experiment on E. coli TESEC Mtb Alr [2] (setting [4]) it was 0.301 ± 0.012; in the experiment with E. coli TESEC Mtb Alr [2] (setting [5]), 0.2543 ± 0.0014; with E. coli TESEC Mtb Alr [2] (setting [6]), 0.203 ± 0.0022; with E. coli TESEC Mtb Alr [2] (setting [7]) it was 0.19 ± 0.0041; in the experiment on E. coli TESEC Mtb Alr [2] (setting [8]), 0.139 ± 0.0077. For the same compound, the growth in the experiment with E. coli TESEC Mtb Asd (setting [9]) turned out to be 0.296 ± 0.019; with E. coli TESEC Mtb Asd (setting [10]), 0.389 ± 0.02; in the experiment with E. coli TESEC Mtb DapB (setting [11]) it was 0.201 ± 0.0092; in the experiment with E. coli TESEC Mtb DapB (setting [12]) it was 0.234 ± 0.012; in the experiment on E. coli TESEC Mtb Alr [3] (setting [13]) it was 0.406 ± 0.0079; in the experiment on E. coli TESEC Mtb Alr [3] (setting [14]) it was 0.353 ± 0.018.

Take `COc1ccc(CC(C)NCC(O)c2ccc(O)c(NC=O)c2)cc1` (centres undefined) [Formoterol fumarate]: the growth in experiment [1] turned out to be 0.235 ± 0.0095; in the experiment on E. coli TESEC Mtb Alr [2] (setting [4]), 0.298 ± 0.0087; in the experiment with E. coli TESEC Mtb Alr [2] (setting [5]) it was 0.293 ± 0.011; with E. coli TESEC Mtb Alr [2] (setting [6]), 0.219 ± 0.024; with E. coli TESEC Mtb Alr [2] (setting [7]), 0.18 ± 0.011; in the experiment on E. coli TESEC Mtb Alr [2] (setting [8]), 0.16 ± 0.0057. For the same compound, the growth in the experiment on E. coli TESEC Mtb Asd (setting [9]) was determined as 0.251 ± 0.018; in the experiment with E. coli TESEC Mtb Asd (setting [10]), 0.395 ± 0.057; in the experiment with E. coli TESEC Mtb DapB (setting [11]) it was 0.212 ± 0.019; with E. coli TESEC Mtb DapB (setting [12]) it was 0.238 ± 0.025; in the experiment with E. coli TESEC Mtb Alr [3] (setting [13]), 0.41363 ± 5.8e-05; in the experiment on E. coli TESEC Mtb Alr [3] (setting [14]) it was 0.306 ± 0.019.
